The list is a sample of the results.
aSyn UTR act – Activators working through SNCA 5'UTR binding (MLPCN); activity score, % (tested at 7.5 µM), hits read low; AID 1814; alpha-synuclein 5'UTR reporter, activators screen; actives 7.1% (n = 300,000); in the data active = activity score below about -60%
* marks the source's active call; other numbers are inactive results.

What do the screens show for `c1coc(-c2nnc(NC3=NCCC3)o2)c1`?
aSyn UTR act: -70*

How did C=COCCNC(=O)Nc1ccc(Cl)c(Cl)c1 do in these assays?
aSyn UTR act: -127*

How did CCCCN=C(C)c1c(O)c2ccccc2oc1=O do in these assays?
aSyn UTR act: -159*

Results for CC(C)(C)OC(=O)N/N=C\c1ccc(OC(=O)c2cccs2)cc1 ?
aSyn UTR act: -91*

Results for Cc1cc(C)c2nc(NCCCNC(=S)NCCCN(C)C)c(C#N)cc2c1 ?
aSyn UTR act: 96

What do the screens show for `ClC1(Cl)CC1CSc1nc2ccccc2[nH]1` (stereo not given)?
aSyn UTR act: -77*

How did COc1ccc(NC(=S)c2ccc3ccccc3n2)cc1 do in these assays?
aSyn UTR act: -70*

What do the screens show for `Cn1c(-c2ccc(-c3ccccc3)cc2)c[nH]c1=S`?
aSyn UTR act: -173*

What do the screens show for `O=C(Nc1ccc2c(c1)OCCO2)c1cccnc1`?
aSyn UTR act: -141*

How did Cc1ccc(C)c(NC(=S)NNC(=O)c2csc(C(C)C)c2)c1 do in these assays?
aSyn UTR act: -100*

Results for Cc1nnc(-c2ccccc2)c(=O)n1/N=C/c1c(O)ccc2ccccc12 ?
aSyn UTR act: 83

How did N#C/C(=C\Nc1ccccc1O)c1nc2ccccc2o1 do in these assays?
aSyn UTR act: -112*

How did C/C(=N/NC(=O)c1ccc2c(c1)OCO2)c1cccc([N+](=O)[O-])c1 do in these assays?
aSyn UTR act: -133*

Results for N/C(=N\OC(=O)c1ccc2ccccc2c1)c1ccc(Br)cc1 ?
aSyn UTR act: -103*

How did Cc1cccc(/C=C2/Sc3ccc(C(=O)NCCCN4CCOCC4)cc3NC2=O)c1 do in these assays?
aSyn UTR act: -69*

What do the screens show for `Cc1cc(C)c2c(N)c(C(=O)Nc3ccccc3F)sc2n1`?
aSyn UTR act: -157*

Results for S=C(Nc1ccc(Cl)cc1)Nc1ccc2cn[nH]c2c1 ?
aSyn UTR act: -175*

What do the screens show for `CCCCC(=O)N1CCCC(c2nc(-c3cccc(OC)c3)no2)C1` (stereo not given)?
aSyn UTR act: -141*

How did CCOc1cc2nc(-c3ccc(OC)c(OC)c3)nc(NCCCN3CCOCC3)c2cc1OC do in these assays?
aSyn UTR act: -65*

How did CCc1cc2cc(C(=O)Nc3ccc(C)cc3)sc2s1 do in these assays?
aSyn UTR act: -90*

Results for CCCCSc1nc(C)cc(SCC(=O)N/N=C/c2cccc(OC)c2O)n1 ?
aSyn UTR act: 81

How did CCOc1ncccc1C(=O)Nc1nc(SC)ns1 do in these assays?
aSyn UTR act: -108*

How did O=C(Nc1cccc(Cl)c1)N1CCc2ccccc2C1 do in these assays?
aSyn UTR act: -185*

Results for COc1ccc(O)c(C(=O)c2cnn(-c3ccc(Cl)cc3)c2)c1 ?
aSyn UTR act: -75*

Results for O=S(=O)(c1ccccc1)n1nc(-c2ccccc2)nc1NCc1ccco1 ?
aSyn UTR act: -65*

How did O=C(NC(=S)Nc1nc(-c2ccccc2)cs1)c1ccco1 do in these assays?
aSyn UTR act: -77*

What do the screens show for `COc1cc(C(=O)Nc2nc3ccccc3[nH]2)cc(OC)c1OC`?
aSyn UTR act: -76*

How did CC(C)(C)c1cc(NC(=O)c2cccc([N+](=O)[O-])c2)no1 do in these assays?
aSyn UTR act: -111*

Results for COc1ccc(/C=C/C(=O)c2cc(Cl)ccc2O)c(OC)c1 ?
aSyn UTR act: -80*

How did O=C(CSc1ccsc1[N+](=O)[O-])NCc1ccccc1 do in these assays?
aSyn UTR act: -104*

How did Cc1ccsc1CN(C)C(=O)C1CCC(=O)N(CCc2cccc(F)c2)C1 (stereo not given) do in these assays?
aSyn UTR act: -91*

How did COc1cc2nc(Nc3ccc(C)c(C)c3)nc(N)c2cc1OC do in these assays?
aSyn UTR act: -131*

How did COC(=O)c1sc(NC(=O)COc2ccccc2C)nc1C do in these assays?
aSyn UTR act: -90*

What do the screens show for `COC(=O)c1cc(Br)ccc1-c1ccc(/C=N/n2nnnc2N)o1`?
aSyn UTR act: 55

How did COc1ccc(NC(=O)Nc2cnccn2)cc1 do in these assays?
aSyn UTR act: -80*

What do the screens show for `O=c1c2c3c(sc2nc2n1CCCC2)CCCCC3`?
aSyn UTR act: -105*

How did Nc1nn(-c2cccc(F)n2)cc1-c1ccccc1 do in these assays?
aSyn UTR act: -113*

What do the screens show for `CCOC(=O)c1sc(=NC(=O)c2ccccc2)n(C)c1C`?
aSyn UTR act: -134*

How did COCCN(C(=O)c1ccccc1F)c1nnc(-c2ccc(OC)cc2)s1 do in these assays?
aSyn UTR act: -73*

What do the screens show for `Cc1ccsc1/C=C1/SC(N2CCOCC2)=NC1=O`?
aSyn UTR act: -80*

Results for CNC(=O)C(=O)Nc1nc(C23CC4CC(CC(C4)C2)C3)cs1 ?
aSyn UTR act: -129*

What do the screens show for `Cc1cccc2c1-c1sc(C(=O)Nc3cccnc3)cc1CO2`?
aSyn UTR act: -118*

What do the screens show for `Cc1ccc(NCC(=O)c2ccc([N+](=O)[O-])cc2)cc1`?
aSyn UTR act: -115*

How did Cc1ccc(NC(=S)NCCc2ccccc2)nc1 do in these assays?
aSyn UTR act: -99*

How did C/C(=N\Nc1ccc(F)cc1F)c1cccs1 do in these assays?
aSyn UTR act: -88*

Results for Clc1ccc(OCCCN2CCCCC2)c(Br)c1 ?
aSyn UTR act: -88*

How did c1ccc(-c2n[nH]c(-c3ccccn3)n2)nc1 do in these assays?
aSyn UTR act: -63*

How did CCSc1nc(N)c2c3c(sc2n1)CCC3 do in these assays?
aSyn UTR act: -89*

How did Cc1cccc(NC(=O)c2ccc(C(=O)c3ccccc3)o2)c1 do in these assays?
aSyn UTR act: -156*

What do the screens show for `O=C(NC(=S)NC1CCCC1)c1ccccc1`?
aSyn UTR act: -126*

What do the screens show for `COc1cccc(NC(=O)Nc2ccccc2Br)c1`?
aSyn UTR act: -120*

How did Cc1ccsc1C(=O)N/N=C/c1ccc2c(c1)OCO2 do in these assays?
aSyn UTR act: -99*

What do the screens show for `Nc1nc2ccc(OC(F)(F)F)cc2s1`?
aSyn UTR act: -74*

What do the screens show for `COc1cc(/C=N/OCC(=O)NC2CCCCC2)ccc1OCc1ccccc1`?
aSyn UTR act: -97*

How did Nc1c(C(=O)Nc2ccc(S(=O)(=O)N3CCCC3)cc2)sc2nc3ccc(OC(F)(F)F)cc3cc12 do in these assays?
aSyn UTR act: 109

How did Cc1cccc(NC2=NC(C)(C)N=C(N)N2)c1 do in these assays?
aSyn UTR act: 98

Results for O=C(Nc1nc2ccccc2s1)c1cccc(S(=O)(=O)N2CCc3ccccc32)c1 ?
aSyn UTR act: -64*

How did O=C(Cc1ccc(Cl)cc1)Nc1ncc([N+](=O)[O-])s1 do in these assays?
aSyn UTR act: -131*

What do the screens show for `COc1ccc(Cc2nnc(-c3ccccc3)o2)cc1`?
aSyn UTR act: -94*

How did O=C(Cn1cnc2ccccc2c1=O)c1ccc2c(c1)OCCO2 do in these assays?
aSyn UTR act: -130*

What do the screens show for `CC1CCC(NC(=O)CCC(=O)N2CC(C)Oc3ccccc32)CC1` (stereo not given)?
aSyn UTR act: -144*

Results for O=C1c2cc(F)ccc2-n2c1nc1ccccc1c2=O ?
aSyn UTR act: 66

Results for Cc1ccc(NC(=O)OCc2cccs2)cc1 ?
aSyn UTR act: -191*

How did COc1ccc(NC(=O)c2cc(-c3ccccc3Cl)on2)cc1 do in these assays?
aSyn UTR act: -125*

What do the screens show for `c1ccc(CNc2ncnc3c2cnn3-c2ccccc2)cc1`?
aSyn UTR act: -256*

What do the screens show for `NC(=O)c1ccccc1NC(=O)CCc1ccccc1`?
aSyn UTR act: -113*

Screening results: PubChem BioAssay, Broad Institute
